From PubChem
D1 ag: activates the human D1 dopamine receptor; HEK293 T-REx D1 cells, calcium flux, agonist mode; activation, % at 2 µM; 360,000 compounds, 1% hits; AID 504660; in the data active means activation above about 30%
Target sequence (P21728 whole entry, looked up): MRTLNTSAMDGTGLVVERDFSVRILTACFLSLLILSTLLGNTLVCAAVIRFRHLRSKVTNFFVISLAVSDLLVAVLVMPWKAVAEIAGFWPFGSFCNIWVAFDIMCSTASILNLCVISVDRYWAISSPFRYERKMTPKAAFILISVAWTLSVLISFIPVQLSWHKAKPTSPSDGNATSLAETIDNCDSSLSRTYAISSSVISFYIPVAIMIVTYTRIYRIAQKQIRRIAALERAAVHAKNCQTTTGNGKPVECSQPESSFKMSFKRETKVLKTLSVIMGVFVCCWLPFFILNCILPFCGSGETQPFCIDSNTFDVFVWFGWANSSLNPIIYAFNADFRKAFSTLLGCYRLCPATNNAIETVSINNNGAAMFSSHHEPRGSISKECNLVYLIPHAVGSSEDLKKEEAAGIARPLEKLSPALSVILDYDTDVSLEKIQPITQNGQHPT
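Inducible HEK293 T-REx D1 cells, force-coupled to calcium signalling, were plated at 4000 cells/well with tetracycline and held overnight at 30 C. After no-wash calcium dye loading, compound-evoked calcium rise over 180 s flagged agonists.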
D1 PAM: human D1 dopamine receptor positive modulation; P21728; HEK293 TREx D1 cells, calcium flux, dopamine EC20 potentiation; potentiation, % at 10 µM; 360,000 compounds, 0.036% hits; in the data active means potentiation above about 30%
D1 antag: human D1 dopamine receptor antagonism. activity change, negative = inhibition, % at 10 µM. AID 504652. 360,000 compounds, 3.2% hits. HEK293 TREx D1 cells, calcium flux, dopamine EC80; active compounds read low; in the data active means activity change below about -30%
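Inducible Hek293 Trex D1 cells (tetracycline, overnight, 30 C). Calcium dye 30–90 min RT. Antagonist mode: EC80 dopamine added after 180 s compound read.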
D3 antag: blocks the human D3 dopamine receptor; D3R cells, DiscoveRx beta-arrestin luminescence, antagonist mode; active compounds read low; max response, negative = inhibition, %; 360,000 compounds, 2.5% hits; in the data active means max response below about -50%; inconclusive means no clear call, values can overlap the other calls
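Cells expressing the human receptor were seeded at 1500 cells/well, incubated overnight at 37 degrees C in 5% CO2, then exposed to library compounds with dopamine controls for 90 minutes at 37 degrees C before luminescent detection.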
DRD3 agonist: activates the human D3 dopamine receptor; max activation, %; D3R DiscoveRx beta-arrestin cells, luminescence, 90 min; P35462; 410,000 compounds, 0.58% hits; AID 652048; in the data active means max activation above about 30%
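Agonist mode: compounds and dopamine controls were applied to plated cells for 90 min at 37 degrees C after an overnight attachment at 1500 cells/well. Luminescent read-out followed 30 - 60 minutes at room temperature with DiscoveRx detection reagent.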
Large screens that a line does not name were inactive; ! = not active in a repeat. Shown are actives, neighbours in structure and some others; about 6% of the full set was active somewhere.

COc1cccc(C(=O)Nc2cccc3ccccc23)c1OC	D1 antag -35.3
O=C(NC(c1ccc(F)cc1)c1ccc2ccccc2n1)C1CCN(CCOc2ccc(F)cc2)CC1 (stereo unspecified)	D3 antag inconclusive (no result: D1 ag, D1 PAM, D1 antag)
COc1ccccc1C(=O)NNC(=O)c1ccccc1Br	none
O=C1c2ccccc2C(=O)N1Nc1ccccc1	none (no result: D1 ag, D1 PAM, D1 antag)
CC(C)(C)c1ccc(-c2nc(SCCOc3ccc(Cl)cc3)n3[nH]c(=O)cc3n2)cc1	none (no result: D3 antag)
c1ccc(CN(Cc2ccccc2)Cc2nnc(-c3cc4ccccc4[nH]3)o2)cc1	none (no result: D3 antag, DRD3 agonist)
Cc1ccccc1-c1noc(-c2cc3ccccc3oc2=O)n1	none (no result: D3 antag)
CCNC(=S)Nc1cccc(NC(=O)c2ccccc2O)c1	D1 antag -36
CCCOC(=O)c1cccc(NC(=O)CSc2nnc3cc(C)c4ccccc4n23)c1	none (no result: D3 antag)
Cc1ccc(C(C)NC(=O)/C(C#N)=C\c2c(C)[nH]c3ccccc23)cc1 (stereo unspecified)	D1 ag 48
Cn1c(SCC(=O)NCCNC(=O)CSc2nnc(C(F)(F)F)n2C)nnc1C(F)(F)F	D1 antag -32
Cc1ccc(S(=O)(=O)CC(O)COc2ccc(F)cc2Cl)cc1 (stereo unspecified)	D3 antag -63.7
COCCn1nnnc1C(c1cccc(C#N)c1)N1CCCCCC1 (stereo unspecified)	D3 antag -75
CCN(CC)c1ccc2cc(-c3nc4sc5c(c4c(=O)[nH]3)CCC(C(C)(C)C)C5)c(=O)oc2c1 (stereo unspecified)	none (no result: D3 antag)
Cc1nc2ccc(S(=O)(=O)NC(C(=O)Nc3nccs3)C(C)C)cc2s1 (stereo unspecified)	none
COc1ccccc1N=C1NC(=O)/C(=C/c2ccc(N(C)C)cc2)S1	D1 ag 108.1, D3 antag -95.2
Cc1ccc(-c2nn(C)c(=O)c3ccccc23)cc1CO	D3 antag -50
COc1ccc2nc(SC(C)C(=O)NC3CCCC3)[nH]c2c1 (stereo unspecified)	none
CCCCN1C(=O)/C(=c2\sc3nc(=O)c(-c4ccccc4)nn3c2=O)c2ccccc21	D3 antag -69
CN(C)S(=O)(=O)c1cccc(CNCC2COc3ccccc3O2)c1 (stereo unspecified)	D3 antag inconclusive, DRD3 agonist 30.7
C=CCN1C(=O)/C(=C/c2ccc(OC(C)=O)c(OCC)c2[N+](=O)[O-])SC1=S	D1 antag -31
COc1ccc(OC)c(S(=O)(=O)NCc2ccc3c(c2)CCN3C(=O)c2cccc(C)c2)c1	none (no result: D3 antag)
O=C(Nn1c(C2CCCCC2)nc2ccccc2c1=O)c1ccc([N+](=O)[O-])cc1Cl	none
O=C(N/N=C/c1cc(Br)cc(Br)c1O)c1cccc(S(=O)(=O)N2CCOCC2)c1	none
c1ccc(CNCCC(Cc2ccccc2)c2ccco2)cc1 (stereo unspecified)	none
COc1ccc(NC(=O)CCC(=O)OCc2ccc(C(=O)Oc3ccc(Cl)cc3)cc2)cc1	D1 antag -31, D3 antag inconclusive
Cn1nc(C(=O)Nc2ccc3c(c2)OCCO3)c2ccccc2c1=O	none
CCCCn1cnc2c(c(-c3ccccc3)c(-c3ccccc3)n2Cc2ccco2)c1=N	D1 ag 47.4
CCCn1c(Nc2nc3ccccc3n2C)nc2ccccc21	D3 antag -101.9
CCCCCCCN1CCN=C1N(C)C	D1 antag -35
O=C(NC(c1ccccc1)c1ccsc1)C1CCN(Cc2ccc(Oc3ccccc3)cc2)CC1 (stereo unspecified)	D3 antag -100.2 (no result: D1 ag, D1 PAM, D1 antag)
CC1CCN(CC(O)COc2ccc(F)cc2)CC1 (stereo unspecified)	D1 antag -49.4, D3 antag inconclusive (no result: D1 PAM)
CSc1ccc(CNc2nnnn2C)cc1	DRD3 agonist 46
O=C(COC(=O)CC1CCCC1)Nc1cccc(F)c1	D1 antag -31
CN(c1ccc(C(=O)Nc2ccccc2Sc2ccccc2)cc1)S(C)(=O)=O	D1 antag -40
CN(C)c1ccc(/C=C2\SC(=O)N(CCc3nnc(N)s3)C2=O)cc1	D1 ag 62.0
Cc1ccc(S(=O)(=O)Oc2ccccc2-c2ccccc2)cc1	D3 antag inconclusive (no result: D1 ag, D1 PAM, D1 antag)
COCCCNC(=O)CS(=O)Cc1nc(-c2ccccc2C)oc1C (stereo unspecified)	D1 antag -48
Clc1ccc2c(N/N=C/c3ccc(Br)cc3)ccnc2c1	D1 antag -43
Cc1cc(=O)oc2cc(OCc3ccc(C(=O)N4CCN(c5ccccc5)CC4)cc3)ccc12	D1 antag -36.6
O=C(Cn1nc(-c2ccccc2)c2cnc3ccc(F)cc3c21)NC1CCCC1	none (no result: D3 antag)
CCCc1cc(=O)n2[nH]c(NCc3ccccc3Cl)nc2n1	none
